Test results: PubChem BioAssay (EPA / NIEHS)
Values joined by “and” are separate entries in the source; they are usually repeats but may differ in a detail not shown here. Equal values may be shown once. Where a structure was tested more than once in an assay, its records may differ in their call. Active and inactive are the calls of the source. The calls were made as follows: active = hit-call score of the fitted dose curve at least 0.9, where 1 is the maximum; inactive = score below 0.9.

Assay: ATG_PXRE_CIS: Attagene CIS-FACTORIAL HepG2 Assay for human Pregnane X Receptor Element (PXRE) (AID 2282957)
Details: HepG2 Attagene CIS-FACTORIAL PXRE reporter, mRNA; actives raise or lower the signal
Method in brief: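 HepG2 cells transiently transfected with cis-regulated multiple reporter transcription units; endogenous factor activity measured as reporter mRNA 24 h after dosing. RT-PCR, fluorescent primer extension, HpaI digestion, capillary electrophoresis; bidirectional fit versus DMSO baseline.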

Row | SMILES | outcome | AC50
1 | FC1CC(F)(F)C(F)(F)C1(F)F (stereo not drawn) | inactive | 
2 | CCCCOc1ccc(N)cc1 | inactive | 
3 | O=C(O)C(F)(F)C(F)(F)C(F)(F)C(F)(F)C(F)(F)C(F)(F)C(F)(F)C(F)(F)Cl | inactive | 13.7 µM (active)
4 | CC(Cc1ccc(O)c(O)c1)C(C)Cc1ccc(O)c(O)c1 (stereo not drawn) |  | 8.39 µM (active)
5 | FC(F)(F)C(F)(F)C(F)(F)C(F)(F)C(F)(F)C(F)(F)C(F)(F)I | inactive | 
6 | CCCCOCCOCCOC(=O)CCCCC(=O)OCCOCCOCCCC |  | 26.9 µM (active)
7 | OCCCC(F)(F)C(F)(F)C(F)(F)C(F)(F)C(F)(F)C(F)(F)C(F)(F)F | inactive | 79.6 µM (active)
8 | CNC(=S)NC |  | 24.9 µM (active)
9 | [Co] |  | 13.8 µM (active)
10 | C=CC(F)(F)C(F)(F)C(F)(F)C(F)(F)C(F)(F)C(F)(F)C(F)(F)C(F)(F)C=C | inactive | 
11 | CCC(=O)OCCc1ccccc1 | inactive | 
12 | CC/C=C\CCOC(=O)c1ccccc1 | inactive | 
13 | O=C(C=Cc1ccccc1)OCC=Cc1ccccc1 |  | 15.9 µM (active)
14 | CCCCCCCOC(=O)c1ccccc1C(=O)OCCCCCCC |  | 5.36 µM (active)
15 | OCCCC(F)(F)C(F)(F)C(F)(F)F | inactive | 
16 | CCCCCCC(C)OC(=O)CCCCC(=O)OC(C)CCCCCC (stereo not drawn) |  | 12.8 µM (active)
17 | OCC(F)(F)C(F)(F)C(F)(F)F | inactive | 

Assay: ATG_PPRE_CIS: Attagene CIS-FACTORIAL HepG2 Assay for human Peroxisome Proliferator-activated Response Element (PPRE) (AID 2282958)
Details: HepG2 PPRE cis-element reporter, Attagene transcription factor profiling; actives raise or lower the signal
Method in brief: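 HepG2 cells are transiently transfected with multiplexed cis-promoter reporter units to report endogenous PPAR activity. After 24 h dosing, reporter mRNA is read by RT-PCR and capillary electrophoresis. Fitting is bidirectional against DMSO.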

Row | SMILES | outcome | AC50
18 | C=C(C)C(=O)OCCC(F)(F)C(F)(F)C(F)(F)C(F)(F)C(F)(C(F)(F)F)C(F)(F)F | inactive | 
19 | CCCCCCCCCCCCCCCC[N+](C)(C)Cc1ccccc1 | inactive | 
20 | CC(C)(C)C(=O)CC(=O)C(F)(F)C(F)(F)C(F)(F)F | inactive | 
21 | C(=C(c1ccccc1)c1ccccc1)c1ccccc1 | inactive | 
22 | CCCCNc1ccccc1 | inactive | 
23 | O=C(O)C(F)(F)C(F)(F)C(F)(F)F | inactive | 
24 | FC(F)(F)C(F)(F)C(F)(F)N(C(F)(F)C(F)(F)C(F)(F)F)C(F)(F)C(F)(F)C(F)(F)F | inactive | 
25 | O=S(=O)(OCC(F)F)C(F)(F)F | inactive | 
26 | COC(OC(C)=O)c1ccccc1 (stereo not drawn) | inactive | 
27 | FC(F)(Br)C(F)(F)C(F)(F)C(F)(F)C(F)(F)C(F)(F)Br | inactive | 
28 | O=C(O)C(F)(OC(F)(F)C(F)(OC(F)(F)C(F)(F)C(F)(F)F)C(F)(F)F)C(F)(F)F (stereo not drawn) | inactive | 
29 | O=C(O)C(F)(F)C(F)(F)C(F)(F)C(F)(F)C(F)(F)C(F)(F)C(F)(F)C(F)(F)C(F)(F)C(F)(F)C(F)(F)C(F)(F)C(F)(F)F | inactive | 
30 | O=C(O)C(F)(F)C(F)(F)C(F)(F)C(F)(F)C(F)(F)C(F)(F)C(F)(F)C(F)(F)C(F)(F)C(F)F |  | 9.33 µM (active)
31 | O=C(O)C(F)(F)C(F)(F)C(F)F | inactive | 
32 | CCCCCCOC(=O)c1ccccc1O | inactive | 
33 | NC(=O)C(F)(F)C(F)(F)C(F)(F)C(F)(F)F | inactive | 
34 | FC(F)(F)C(F)(F)C(F)(F)C(F)(F)C(F)(F)C(F)(F)CC1CO1 (stereo not drawn) | inactive | 

Row | SMILES | outcome | AC50
35 | FC1CC(F)(F)C(F)(F)C1(F)F (stereo not drawn) | inactive | 
36 | CCCCOc1ccc(N)cc1 | inactive | 
37 | O=C(O)C(F)(F)C(F)(F)C(F)(F)C(F)(F)C(F)(F)C(F)(F)C(F)(F)C(F)(F)Cl |  | 39.2 µM (active) and 35.4 µM (active)
38 | CC(Cc1ccc(O)c(O)c1)C(C)Cc1ccc(O)c(O)c1 (stereo not drawn) | inactive | 
39 | FC(F)(F)C(F)(F)C(F)(F)C(F)(F)C(F)(F)C(F)(F)C(F)(F)I | inactive | 
40 | CCCCOCCOCCOC(=O)CCCCC(=O)OCCOCCOCCCC | inactive | 
41 | OCCCC(F)(F)C(F)(F)C(F)(F)C(F)(F)C(F)(F)C(F)(F)C(F)(F)F | inactive | 
42 | CNC(=S)NC | inactive | 
43 | [Co] | inactive | 
44 | C=CC(F)(F)C(F)(F)C(F)(F)C(F)(F)C(F)(F)C(F)(F)C(F)(F)C(F)(F)C=C | inactive | 
45 | CCC(=O)OCCc1ccccc1 | inactive | 
46 | CC/C=C\CCOC(=O)c1ccccc1 | inactive | 
47 | O=C(C=Cc1ccccc1)OCC=Cc1ccccc1 | inactive | 
48 | CCCCCCCOC(=O)c1ccccc1C(=O)OCCCCCCC | inactive | 
49 | OCCCC(F)(F)C(F)(F)C(F)(F)F | inactive | 
50 | CCCCCCC(C)OC(=O)CCCCC(=O)OC(C)CCCCCC (stereo not drawn) | inactive | 
51 | OCC(F)(F)C(F)(F)C(F)(F)F | inactive | 

Assay: ATG_RORE_CIS: Attagene CIS-FACTORIAL HepG2 Assay for human RAR-related Orphan Receptor Element (RORE) (AID 2282959)
Details: HepG2 Attagene cis-factorial RORE reporter, mRNA; actives raise or lower the signal
Method in brief: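 HepG2 cells carrying transiently transfected cis-regulated reporter units; RORE-driven reporter mRNA quantified 24 h post-dosing by RT-PCR, 6-FAM primer extension, HpaI digestion and capillary electrophoresis. Bidirectional fit versus DMSO.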

Row | SMILES | outcome | AC50
52 | C=C(C)C(=O)OCCC(F)(F)C(F)(F)C(F)(F)C(F)(F)C(F)(C(F)(F)F)C(F)(F)F | inactive | 
53 | CCCCCCCCCCCCCCCC[N+](C)(C)Cc1ccccc1 | inactive | 
54 | CC(C)(C)C(=O)CC(=O)C(F)(F)C(F)(F)C(F)(F)F | inactive | 
55 | C(=C(c1ccccc1)c1ccccc1)c1ccccc1 | inactive | 
56 | CCCCNc1ccccc1 | inactive | 
57 | O=C(O)C(F)(F)C(F)(F)C(F)(F)F | inactive | 
58 | FC(F)(F)C(F)(F)C(F)(F)N(C(F)(F)C(F)(F)C(F)(F)F)C(F)(F)C(F)(F)C(F)(F)F | inactive | 
59 | O=S(=O)(OCC(F)F)C(F)(F)F | inactive | 
60 | COC(OC(C)=O)c1ccccc1 (stereo not drawn) | inactive | 
61 | FC(F)(Br)C(F)(F)C(F)(F)C(F)(F)C(F)(F)C(F)(F)Br | inactive | 
62 | O=C(O)C(F)(OC(F)(F)C(F)(OC(F)(F)C(F)(F)C(F)(F)F)C(F)(F)F)C(F)(F)F (stereo not drawn) | inactive | 
63 | O=C(O)C(F)(F)C(F)(F)C(F)(F)C(F)(F)C(F)(F)C(F)(F)C(F)(F)C(F)(F)C(F)(F)C(F)(F)C(F)(F)C(F)(F)C(F)(F)F | inactive | 
64 | O=C(O)C(F)(F)C(F)(F)C(F)(F)C(F)(F)C(F)(F)C(F)(F)C(F)(F)C(F)(F)C(F)(F)C(F)F | inactive | 
65 | O=C(O)C(F)(F)C(F)(F)C(F)F | inactive | 
66 | CCCCCCOC(=O)c1ccccc1O | inactive | 
67 | NC(=O)C(F)(F)C(F)(F)C(F)(F)C(F)(F)F | inactive | 
68 | FC(F)(F)C(F)(F)C(F)(F)C(F)(F)C(F)(F)C(F)(F)CC1CO1 (stereo not drawn) | inactive | 

Row | SMILES | outcome | AC50
69 | FC1CC(F)(F)C(F)(F)C1(F)F (stereo not drawn) | inactive | 
70 | CCCCOc1ccc(N)cc1 | inactive | 
71 | O=C(O)C(F)(F)C(F)(F)C(F)(F)C(F)(F)C(F)(F)C(F)(F)C(F)(F)C(F)(F)Cl |  | 28.4 µM (active) and 57.9 µM (active)
72 | CC(Cc1ccc(O)c(O)c1)C(C)Cc1ccc(O)c(O)c1 (stereo not drawn) |  | 6.13 µM (active)
73 | FC(F)(F)C(F)(F)C(F)(F)C(F)(F)C(F)(F)C(F)(F)C(F)(F)I | inactive | 
74 | CCCCOCCOCCOC(=O)CCCCC(=O)OCCOCCOCCCC | inactive | 
75 | OCCCC(F)(F)C(F)(F)C(F)(F)C(F)(F)C(F)(F)C(F)(F)C(F)(F)F | inactive | 247 µM (active)
76 | CNC(=S)NC | inactive | 
77 | [Co] | inactive | 
78 | C=CC(F)(F)C(F)(F)C(F)(F)C(F)(F)C(F)(F)C(F)(F)C(F)(F)C(F)(F)C=C | inactive | 
79 | CCC(=O)OCCc1ccccc1 | inactive | 
80 | CC/C=C\CCOC(=O)c1ccccc1 | inactive | 
81 | O=C(C=Cc1ccccc1)OCC=Cc1ccccc1 | inactive | 
82 | CCCCCCCOC(=O)c1ccccc1C(=O)OCCCCCCC | inactive | 
83 | OCCCC(F)(F)C(F)(F)C(F)(F)F | inactive | 
84 | CCCCCCC(C)OC(=O)CCCCC(=O)OC(C)CCCCCC (stereo not drawn) | inactive | 
85 | OCC(F)(F)C(F)(F)C(F)(F)F | inactive | 
